Consider 29 compounds from PubChem BioAssay AID1776 (NMMLSC, 2009).

Molecules are shown by their SMILES. The campaign covered roughly 190,000 compounds. About 490 (0.26%) were called active. Rule as the data show it: active = fluorescence above about 89; inactive = the rest. The entries come from a sample that favours actives as a whole.

A short description of the experiment: compound fluorescence on glutathione beads, profiling panel, artefact control, biophysical, 488/530 nm, flow cytometry (AID 1776).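 Also: glutathione beads carrying GST-tagged Bcl family fusion proteins plus one bare bead set; values are compound well signal with DMSO vehicle wells as background.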 The settings on record: GSH beads flow cytometry, compound fluorescence 488/530 nm; at 10 µM; hits give high values. In general terms: In flow cytometry, cells or beads pass a laser one at a time.
Take `O=c1c2c(nc3n1CCCCC3)sc1c(O)cccc12`: the fluorescence (KMESF) is 8 (inactive). For `Cc1ccc(CCC(=O)Nc2ncc(Cc3cc(Cl)ccc3Cl)s2)o1`, the fluorescence (KMESF) is 7 (inactive). Regarding `OCC(CO)(CO)NCc1ccc(-c2ccccc2)cc1`, the fluorescence (KMESF) is 236 (active). For `Cc1cc(C)nc(NNC2=CC(=O)CC(C)(C)C2)n1` the value was 16 (inactive). Regarding `COc1ccc(/C=C2/SC(=O)N(CCCCCC(=O)Nc3ccccc3C(=O)O)C2=S)cc1`, the fluorescence (KMESF) is 9 (inactive). Regarding `CCO/C=C1\C(=O)N(c2ccc(OCC)cc2)C(=O)c2ccccc21`, the fluorescence (KMESF) is 14 (inactive). For the compound `CCCCNC(=O)CSc1nc2ccc(NC(=O)CSc3nnc(N)s3)cc2s1`, the fluorescence (KMESF) is 17 (inactive). As for `COc1ccccc1CNC(=O)CN1CCC(n2cnc3cc(F)ccc32)CC1`, the fluorescence (KMESF) is 10 (inactive). For `COc1cc(CN2CCN(Cc3ccc(C)cc3)CC2)c([N+](=O)[O-])cc1OC` the value was 14 (inactive); for `COc1ccc(/C=N/OCC(=O)N(Cc2ccccc2)c2ccccc2C(=O)O)cc1`, 6 (inactive). Take `CNC(=O)CSc1nnnn1-c1ccc(C)cc1C`: the fluorescence (KMESF) is 23 (inactive). The figure for `COc1cccc(NC(=O)COC(=O)CCOc2ccccc2OC)c1` is 10 (inactive); for `CCOc1cc(C(=O)OCC(=O)Nc2cccc(C)c2)ccc1OCC(=O)N1CCOCC1` it is 16 (inactive). The figure for `C/C(=N/NC(=S)Nc1ccccc1)c1ccc2c(c1)OCO2` is 5 (inactive); for `COc1ccc(S(=O)(=O)N2CN(CCc3ccc(OC)c(OC)c3)c3nc4ccccc4nc32)cc1` it is 15 (inactive). Turning to `CCCCC(NC(=O)c1cccc(Br)c1)C(=O)O` (centres undefined), the fluorescence (KMESF) is 10 (inactive). The figure for `Cc1ccccc1OCC(O)CN1CCN(c2ccccn2)CC1` (centres undefined) is 9 (inactive); for `CC(C)(C)c1ccc(NC(=O)COC(=O)CCc2nc3ccccc3c(=O)[nH]2)cc1` it is 11 (inactive). Turning to `Cc1cccc(Oc2c([N+](=O)[O-])c(=O)n(C)c3ccccc23)c1`, the fluorescence (KMESF) was 55 (inactive). The figure for `Cc1cc([N+](=O)[O-])ccc1NC(=O)c1ccc(NC(=O)C(C)C)cc1` is 17 (inactive). The figure for `COc1ccc(CN2C(=O)CC(Cc3ccc(C)cc3)C2=O)cc1OC` (centres undefined) is 10 (inactive). As for `Cc1nn(C)c(C)c1S(=O)(=O)N1CCC(CO)(Cc2ccc(Cl)cc2)CC1`, the fluorescence (KMESF) was 23 (inactive). Take `COc1cc(NC(=O)c2cc([N+](=O)[O-])ccc2Br)ccc1NC(=O)c1ccco1`: the fluorescence (KMESF) is 8 (inactive). The figure for `Cc1ccc(C)c(-n2nnnc2SCC(=O)c2c(N)n(C)c(=O)n(C)c2=O)c1` is 179 (active). For `Cc1nn(-c2ccc([N+](=O)[O-])cc2)c(N)c1-c1ccccc1` the value was 8 (inactive); for `O=C(NCC1CCCCC1)c1cc(S(=O)(=O)N2CCCCC2)ccc1N1CCOCC1`, 10 (inactive); for `O=C(NCc1cccs1)C(=O)NCC1OCCCN1S(=O)(=O)c1ccc(F)cc1` (centres undefined), 10 (inactive). For `COc1cc(-c2cc(C(=O)OCC(=O)Nc3ccc4c(c3)OCO4)c3ccccc3n2)cc(OC)c1OC`, the fluorescence (KMESF) is 4 (inactive).

`COCC(C)NC(=O)CSc1nc2nn(-c3ccccc3)c(=O)c-2c2n1CCCCC2` (centres undefined): the fluorescence (KMESF) was 25 (inactive).
